Measurements published in article PMC4336329 (PLoS ONE, 2015).
Hit rate of the full screen: of about 310,000 compounds, about 14,000 (4.5%) showed an effect of 50% or more. The effect is printed as a negative number. The full list was thinned out, with strong results kept by preference.

molecular target: human ether-à-go-go-related gene (hERG) potassium channel (human, UniProt Q12809); experiment: primary screen, population patch clamp on CHO cells stably expressing hERG; higher = less effect of the substance
Sequence (Q12809 whole entry, looked up): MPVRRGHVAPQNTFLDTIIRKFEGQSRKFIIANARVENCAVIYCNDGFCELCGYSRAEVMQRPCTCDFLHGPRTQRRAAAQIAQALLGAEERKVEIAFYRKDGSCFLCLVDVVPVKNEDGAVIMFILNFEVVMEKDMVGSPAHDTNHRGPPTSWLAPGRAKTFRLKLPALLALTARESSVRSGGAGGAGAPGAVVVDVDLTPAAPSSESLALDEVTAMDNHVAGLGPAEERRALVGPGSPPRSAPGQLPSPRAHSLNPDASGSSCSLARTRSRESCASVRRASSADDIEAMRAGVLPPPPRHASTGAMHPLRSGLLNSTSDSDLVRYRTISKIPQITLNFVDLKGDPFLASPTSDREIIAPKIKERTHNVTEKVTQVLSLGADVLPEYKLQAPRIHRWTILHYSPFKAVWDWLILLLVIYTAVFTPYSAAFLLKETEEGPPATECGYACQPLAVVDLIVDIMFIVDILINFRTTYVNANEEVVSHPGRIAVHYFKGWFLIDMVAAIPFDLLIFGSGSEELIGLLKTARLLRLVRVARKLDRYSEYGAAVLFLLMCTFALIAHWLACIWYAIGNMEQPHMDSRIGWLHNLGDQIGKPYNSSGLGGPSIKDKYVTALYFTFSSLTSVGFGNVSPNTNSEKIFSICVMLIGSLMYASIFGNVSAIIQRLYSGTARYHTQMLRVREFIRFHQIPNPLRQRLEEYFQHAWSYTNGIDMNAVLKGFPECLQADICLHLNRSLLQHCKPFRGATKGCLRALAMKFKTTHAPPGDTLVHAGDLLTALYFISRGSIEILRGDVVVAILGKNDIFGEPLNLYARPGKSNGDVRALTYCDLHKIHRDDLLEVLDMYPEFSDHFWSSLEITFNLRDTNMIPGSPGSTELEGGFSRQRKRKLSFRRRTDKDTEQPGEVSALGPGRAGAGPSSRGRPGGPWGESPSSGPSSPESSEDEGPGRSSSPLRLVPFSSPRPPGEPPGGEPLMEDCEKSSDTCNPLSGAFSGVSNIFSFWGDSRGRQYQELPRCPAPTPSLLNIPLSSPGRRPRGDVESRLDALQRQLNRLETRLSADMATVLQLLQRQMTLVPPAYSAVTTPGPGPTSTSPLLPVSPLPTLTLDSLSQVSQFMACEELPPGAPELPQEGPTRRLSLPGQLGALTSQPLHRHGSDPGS
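Note: peak tail current of the secondary pulse compared with the same well before compound.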

SMILES	hERG current change (%, negative = inhibition) at 10uM [%]
O=C(COc1ccc2ccccc2c1Br)Nn1cnnc1	-1.78
O=C(NC(=S)Nc1ccc(Oc2ccc(Cl)cc2)cc1)c1ccccc1	10.7
COc1ccccc1-c1cc(C(=O)NCCc2ccccc2)no1	5.18
C=CCn1c(O)c(C=Nc2c(C)n(C)n(-c3ccccc3)c2=O)c(=O)[nH]c1=O	-81.6
COc1ccc(CNC(=O)CCc2c(C)nc3cc(-c4ccccc4OC)nn3c2C)cc1	-37.7
O=C(CN(c1cccc(Cl)c1)S(=O)(=O)c1ccc(Cl)cc1)NCc1ccccn1	-53.1
CC(C)Cn1c(SCC(=O)N2CCCCC2)nc2ccccc2c1=O	-24.7
COc1ccc(-c2oc3ccc(-c4cc(OC)c(OC)c(OC)c4)cc3c2-c2ccc(OC)cc2)cc1	13.6
O=C(Nc1ccncc1)c1cccc(S(=O)(=O)N2CCOCC2)c1	-58.4
CCOC(=O)C1CCN(C(=O)C(C)Oc2ccc(Br)cc2)CC1 (centres unmarked)	-16.1
O=C(Nc1ccccc1N1CCCC1)c1ccccc1Cl	6.75
CCO[C@@H]1OC(C(=O)N2CCOCC2)=C[C@H](C2CC2)[C@H]1CCCO	11.6
CCN(CC)CCN(C(=O)c1ccc([N+](=O)[O-])cc1)c1nc2c(OC)cccc2s1.Cl	-73.2
O=C1CN(C(=O)COc2ccc(Cl)cc2Cl)c2ccccc2N1	14.2
CCCCc1ccc(NC(=O)CSc2nc(=O)n(CCCN3CCOCC3)c3c2CCC3)cc1	-64.5
C/C(=N/NC(=O)c1cccs1)c1c(C)[nH]n(-c2nc3ccccc3s2)c1=O	7.38
O=C(COc1ccc(Cl)cc1)NNC(=O)CSc1nncs1	8.43
O=C(NCCC(=O)N1CCCCC1)c1ccccc1Cl	-14.2
CN(C)CCn1c(=O)n(-c2ccc(F)cc2)c(=O)c2c3c(sc21)CCCCC3	-18.6
CCOC(=O)CNC(=S)N(Cc1ccccc1)Cc1cccs1	-17.3
O=C(NCCC1CCCCN1S(=O)(=O)c1cccs1)C(=O)Nc1cccc(F)c1 (centres unmarked)	-50.1
COc1cccc(/C=C/c2ccc3cccc(O)c3n2)c1	14.8
COc1ccccc1C(=O)NCCC(=O)NCc1ccncc1	-4.37
